Compounds with a hit are over-represented: about 22% of the library has one in this group of screens.
Pf growth 48h = P. falciparum growth inhibition at 48 hours (one generation); Potency, µM (titrated, usually from 28.7 µM), usual class: inhibitors; P. falciparum luciferase growth in erythrocytes, 48 h; hit rate 5.9% among 310,000
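Here the parasites carry a stable luciferase gene and grow inside erythrocytes in Albumax-based RPMI medium with compound for one erythrocytic cycle. Activity is scored as loss of luminescent signal.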
CHX counter = counter-screen hit for Shiga toxin inhibitors, cycloheximide; cell reporter, cycloheximide protein synthesis inhibition counterscreen; max response, %; hit rate 12% among 300,000; AID 2314; in the data active = max response mostly above about 13%, no sharp cut-off; inactive = mostly below about 14%; note: read at 38.3 µM for the half of the compounds with a filed dose
LmPK inh = blocks Leishmania mexicana pyruvate kinase activity; hit rate 0.37% among 290,000; Potency, µM (series often up to 57.5 µM), hits mostly inhibitors; purified LmPK, Kinase-Glo ATP luminescence, 1 h
Target sequence (Q27686 whole entry, looked up): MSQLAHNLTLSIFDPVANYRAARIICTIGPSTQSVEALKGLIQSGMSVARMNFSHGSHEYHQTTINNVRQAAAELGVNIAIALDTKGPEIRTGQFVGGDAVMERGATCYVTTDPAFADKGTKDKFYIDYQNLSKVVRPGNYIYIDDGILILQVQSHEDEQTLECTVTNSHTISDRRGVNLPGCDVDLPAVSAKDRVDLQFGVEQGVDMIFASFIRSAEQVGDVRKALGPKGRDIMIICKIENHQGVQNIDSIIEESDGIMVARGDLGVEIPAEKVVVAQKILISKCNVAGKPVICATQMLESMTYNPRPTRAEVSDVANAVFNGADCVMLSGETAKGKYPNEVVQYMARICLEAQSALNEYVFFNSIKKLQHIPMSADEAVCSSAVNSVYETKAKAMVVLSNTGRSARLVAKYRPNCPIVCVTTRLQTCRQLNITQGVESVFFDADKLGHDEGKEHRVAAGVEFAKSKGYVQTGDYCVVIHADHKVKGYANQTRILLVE
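In 50 mM imidazole pH 7.2 with 7 mM MgCl2, LmPK (0.1 nM) turned over PEP (0.5 mM) and ADP (0.1 mM) for 1 h at room temperature. Luciferase read-out of ATP.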
Shiga inhibitor = Shiga toxin inhibition; AID 2315; Vero cells, Shiga toxin protein synthesis inhibition reporter; inhibition, % at 38.7 µM; hit rate 9.2% among 290,000; in the data active = inhibition mostly above about 28%, no sharp cut-off; inactive = mostly below about 43%
Pf growth 96h = P. falciparum growth inhibition at 96 hours | P. falciparum luciferase reporter growth, 96 h | Potency, µM (highest dose often 28.7 µM), hits mostly inhibitors | hit rate 6.9% among 320,000 | AID 504834
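Infected RBCs, 2% Hct / 0.05% parasitemia final; luciferase-reporter P. falciparum; cpd 96 h, 37 C, 5% CO2; luciferase detection reagent; luminescence.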
Each line names hits and unclear results; the compound was inactive in the other large screens. Unless noted, calls come from the whole dose curve; as a rule, active = well fitted inhibition curve with a large enough effect; inconclusive = small, poorly fitted or top-dose-only effect, or another doubt; inactive = no such curve, though single readings can be large or run the other way.

Cc1ccc(S(=O)(=O)c2cc3ccccc3nc2N)cc1	Pf growth 48h inconclusive, Pf growth 96h 9.3µM
C/C(=N\NC(=O)C1CCCN(S(=O)(=O)c2ccccc2)C1)c1cccnc1 (stereo not drawn)	Pf growth 96h 9.28µM
COc1ccc(S(=O)(=O)N(C)c2ccc(C(=O)Nc3c(C)n(C)n(-c4ccccc4)c3=O)cc2)cc1	none
Cc1[nH]c2ccccc2c1C(=O)C(=O)N1CCN(c2ccccc2F)CC1	Pf growth 96h inconclusive
Cc1ccc(C)c(NC(=O)c2cc(-c3cc(C)c(C)cc3O)n[nH]2)c1	Pf growth 48h 6.6µM, CHX counter 30, Shiga inhibitor 61, Pf growth 96h inconclusive
Cc1ccc2cc(CN(Cc3nnnn3C3CCCCC3)CC3CCCO3)c(=O)[nH]c2c1 (stereo not drawn)	Pf growth 48h inconclusive
CCn1c2ccc(Cl)cc2c2nc3ccccc3nc21	none
CC(=O)Nc1ccc(S(=O)(=O)NC2=C(N3CCN(C)CC3)C(=O)c3ccccc3C2=O)cc1	Pf growth 48h inconclusive, Pf growth 96h inconclusive
CCOC(=O)C1=C(Cc2ccc(F)cc2)C(=O)c2ccccc2C1=O	LmPK inh inconclusive, Pf growth 96h 8.3µM (no result: Pf growth 48h)
CCOC(=O)c1ccc2nc(NC(=O)C(C)C)sc2c1	CHX counter 44, Shiga inhibitor 59
Cc1cc(=O)oc2c1c(C)nn2-c1cccc(Cl)c1	none
Cc1oc2c(CN3CCCC3)c(O)ccc2c(=O)c1-c1ccccc1	Pf growth 48h inconclusive, Pf growth 96h 12µM
O=C(C1CCN(S(=O)(=O)c2ccc(-n3cnnn3)cc2)CC1)N1CCCCC1	none
COc1ccc(S(=O)(=O)Nc2ccc(S(=O)(=O)Nc3cc(C)nc(C)n3)cc2)cc1OC	none
Cc1ccccc1N=C1NC(=O)/C(=C/c2cccn2-c2cccc(C(=O)O)c2)S1	none
Cc1ccc2nc(C(=O)N3CCc4c([nH]c5ccccc45)C3c3ccccn3)cn2c1 (stereo not drawn)	Pf growth 96h 9.28µM
CCCCOc1ccc(C(=O)NNC(=O)C2C3CCC(C3)C2C(=O)O)cc1 (stereo not drawn)	CHX counter 40, Shiga inhibitor 72
CC(OC(=O)CNC(=O)c1ccccc1F)C(=O)Nc1nc(-c2ccccc2)cs1 (stereo not drawn)	CHX counter 65.5, Shiga inhibitor 100.8
Nc1ccc2oc(-c3cc(Br)ccc3Cl)nc2c1	none (no result: Pf growth 96h)
NC1=NC[C@H](Cc2ccccc2)N1CCCCC1CCCCC1	Pf growth 48h inconclusive, Pf growth 96h 12µM
CC1CCN(C(=O)c2ccc(CS(=O)(=O)Cc3ccccc3)cc2)CC1	Pf growth 96h inconclusive
O=C(Nc1ccc2c(c1)OCCO2)N1CCN(c2ccc(F)cc2)CC1	CHX counter 38.2, Shiga inhibitor 34.9
CCN(CC(=O)N1CCOCC1)S(=O)(=O)c1ccc2ccccc2c1	none
CN(CCC#N)C(=O)COC(=O)c1ccc(CNS(=O)(=O)c2ccc(F)c(Cl)c2)cc1	none
Cc1cc(=O)n(-c2ccc3ccccc3n2)[nH]1	CHX counter 47.1, Shiga inhibitor 50.8
CC(=O)c1ccc(N2CCN(S(=O)(=O)c3cn(C)c(C)n3)CC2)cc1	Pf growth 48h inconclusive
Cc1cccc(NC(=O)CCn2cnnn2)c1	none
O=C1CN(S(=O)(=O)c2cccc(C(=O)O)c2)c2ccccc2N1	none
CN(C(=O)c1ccc(COc2ccccc2Cl)o1)c1ccccc1	Pf growth 48h inconclusive, Pf growth 96h inconclusive
Cc1ccc2nc(NC(=O)c3ccccn3)sc2c1	Pf growth 96h inconclusive
COc1cc(OC)cc(C(=O)NN2CCOCC2)c1	Pf growth 96h inconclusive
COc1ccc(NC(=O)CN(C)C(=O)CNC(=O)Cc2cccc3ccccc23)cc1	none
O=C(CSc1nc2ccccc2n1CC(=O)N1CCCC1)Nc1ccc2c(c1)OCO2	none
Cc1nc(-c2ccccc2)sc1C(=O)Nc1ccccc1F	CHX counter 46
COC(=O)c1ccc(/C(O)=C(\C#N)c2nc3ccccc3s2)cc1	none (no result: Pf growth 96h)
CN1CCN(C(=O)/C=C/c2ccccc2)CC1	none
CN1N=C(C(=O)Nc2ccc3c(c2)CCC3)CCC1=O	CHX counter 28, Shiga inhibitor 76
CCOc1ccccc1-c1ccc(C(=O)O)s1	CHX counter 44.1, Shiga inhibitor active (no result: Pf growth 48h, LmPK inh, Pf growth 96h)
Cc1c(-c2cccc(Cl)c2)nc2ccccc2c1C(=O)OCC(=O)Nc1ccc2c(c1)OCO2	Pf growth 48h inconclusive, Pf growth 96h 2.1µM
COc1ccc(C(NC(C)=O)c2ccc3cccnc3c2O)c(OC)c1 (stereo not drawn)	Pf growth 48h 1.7µM, Pf growth 96h 3.3µM
CCOC(=O)CNC(=O)c1sc(NC(=O)c2ccccc2F)nc1C	CHX counter 35, LmPK inh 13µM, Shiga inhibitor 55, Pf growth 96h inconclusive
CCCn1nnc(NC(=O)c2ccc([N+](=O)[O-])cc2Cl)n1	CHX counter 24.3, Shiga inhibitor 61.6
N/C(=N\OC(=O)C(c1ccccc1)c1ccccc1)c1ccccn1	Pf growth 48h 13.1µM, CHX counter 22.2, Shiga inhibitor 48.8
CN1CCN(Cc2nc3ccccc3c(=O)n2Cc2nc(-c3ccccc3F)cs2)CC1	Pf growth 48h inconclusive, Pf growth 96h inconclusive
CCc1nnc(NS(=O)(=O)c2ccc(NC(=O)c3ccccc3OC)cc2)s1	none
O=C(N/N=C/c1cccnc1)c1cccs1	CHX counter 38, Shiga inhibitor 75
O=C1N(c2ccccc2C(F)(F)F)O[C@@]1(c1ccccc1)C1CCCC1	Pf growth 48h 0.738µM, Pf growth 96h 0.828µM (no result: CHX counter, LmPK inh, Shiga inhibitor)
Cc1ccc2c(CC(=O)Nc3nc(C)cs3)coc2c1	CHX counter 20.4
COc1ccc(OC)c(C2(O)CSC(=Nc3cccnc3)N2Cc2ccco2)c1 (stereo not drawn)	Pf growth 48h 12µM, Pf growth 96h 4.7µM
CCc1ccccc1NC(=O)C1=CC(c2ccc(OC)c(OC)c2)=NS(=O)(=O)N1C	Pf growth 48h inconclusive
COc1ccc(CCNC(=O)CSc2nc(=O)n3cc(C)ccc3n2)cc1OC	none (no result: CHX counter, LmPK inh, Shiga inhibitor)
O=C(NC(=S)NCC1CCCO1)c1ccc(Cl)cc1Cl (stereo not drawn)	CHX counter 16, Shiga inhibitor 56, Pf growth 96h inconclusive
Cc1cc(C)c(-n2c(C)cc(/C=C3/NC(=O)NC3=O)c2C)c(C)c1	Pf growth 48h inconclusive, Pf growth 96h 5.86µM
COc1ccc(C(=O)CC(=O)C(=O)Nc2cc(C)ccc2C)cc1	Pf growth 96h 9.3µM (no result: Pf growth 48h)
CC(C)NC(=O)CCCc1cn(C)c2ccccc12	none
COc1ccc(S(=O)(=O)n2nc(OCc3cccs3)cc2N)cc1	none
CSc1ncccc1C(=O)Nc1cccc(S(=O)(=O)N(C)c2ccccc2)c1	Pf growth 48h 9.3µM, Pf growth 96h inconclusive (no result: CHX counter, LmPK inh, Shiga inhibitor)
O=[N+]([O-])c1cccc(S(=O)(=O)NCC2CC3CCC2C3)c1 (stereo not drawn)	Pf growth 96h inconclusive
Cc1cccc(NC(=O)CNC(=O)CNC(=O)Cc2ccccc2)c1	Pf growth 96h inconclusive
COc1ccc(N2CCN(C(=O)C3Cc4ccccc4CN3C(=O)c3ccco3)CC2)cc1 (stereo not drawn)	Pf growth 48h 8.3µM, Pf growth 96h inconclusive (no result: CHX counter, LmPK inh, Shiga inhibitor)
COc1ccc2cc3cc(C(=O)NCCc4ccc(OC)c(OC)c4)oc3nc2c1	Pf growth 48h inconclusive
Cc1cc(C)nc(Nc2n[nH]c(-c3ccc(C(C)(C)C)cc3)n2)n1	Pf growth 48h inconclusive
